A short description of assay [1]: Cell Viability - NIH 3T3 (AID 541).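 Further: cells exposed to compound for 40 hours; plate controls were DMSO alone for no effect and tamoxifen positive control for full effect; nearly all actives have a fitted effect of over 25% in size.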 Particulars: NIH 3T3 cell viability, qHTS; activity change, negative = cytotoxicity: at 92.2 µM (top of the series). The procedure, abridged: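 AC50 values reflect concentration-dependent loss of intracellular ATP in NIH 3T3 cells after 40 hr treatment in complete culture medium, quantified by luciferase-based luminescence.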
In general terms: In qHTS, concentration-response curves come from the screen itself.

Assay [2] is described as follows: Cellular Toxicity (caspase-3) SK-N-SH (AID 661).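 Further: 0% = DMSO basal and 100% = 10 µM staurosporine.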 The procedure, abridged:
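Caspase 3/7 activation is measured as a luminescence increase from aminoluciferin released by substrate cleavage in SK-N-SH cells after 16 hr compound treatment; values are AC50 from concentration-response curves.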

Assay [3] deals with Cytochrome P450 3A4 (Homo sapiens) (UniProt P08684). As to the kind of experiment: qHTS Assay for Inhibitors and Substrates of Cytochrome P450 3A4 (AID 884). Further: nearly all actives have a fitted effect of over 50% in size. Further: potency means the concentration at half of the fitted maximal effect. The essentials:
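20 nM human CYP3A4 with 25 uM Luciferin-PPXE (at KM) in 200 mM KPO4, preincubated 10 min with compound; NADPH regeneration started a 60 min RT reaction. Luciferin detected by luminescence, normalized to 57 uM ketoconazole as full inhibition.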

Assay [4] can be described thus: MultiTox-Fluor Cytotoxicity Assay - LYMP1-002 - Dead Cells (AID 960). Further: nearly all actives have a fitted effect of over 60% in size. Further: potency means the concentration at half of the fitted maximal effect. The essentials: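 Acute cytotoxicity in a human lymphoblastoid line is scored as rising dead-cell protease signal after 16 hr exposure at 37 C, measured fluorometrically (485/520).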
Assay [5] is described as follows: Cell Viability - LYMP1-003 - Assay at 24 hr (AID 963).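 Further: plate controls were DMSO only for no effect and tetraoctylammonium bromide positive control for full effect.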 The procedure, abridged:
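Acute toxicity in LYMP1-003 lymphoblastoid cells: 24 hr compound treatment at 37 C, ATP measured with CellTiter-Glo after 30 min at room temperature. AC50 derived by fitting the Hill equation to qHTS titrations.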

Assay [6] in a line: Cell Viability - LYMP2-013 (AID 970).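 Further: cells exposed to compound for 24 h at 37 °C; nearly all actives have a fitted effect of over 55% in size.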 Further: potency means the concentration at half of the fitted maximal effect. The procedure, abridged:
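Acute toxicity was measured in human lymphoblastoid cells (2500/well) exposed to compound titrations for 24 hr, with ATP luminescence (CellTiter-Glo) as read-out and AC50 fitted by Hill equation.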

Assay [7] concerns the target Vitamin D3 receptor (Homo sapiens) (UniProt P11473). As to the kind of experiment: qHTS assay for small molecule antagonists of vitamin D receptor signaling (AID 588541; calls by dose curve;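 further: receptor activated by calcitriol during compound treatment; on the % scale 0 is the no-effect control and ±100 the full control effect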). The procedure, abridged: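 Antagonist-mode beta-lactamase reporter assay: HEK293T VDR-UAS-bla cells were exposed to titrated compound alongside 1-alpha,25-dihydroxyvitamin D3 at 3 nM final for 16 h. Values were normalized to the 50 nM agonist control and DMSO basal, with IC50 and efficacy from Hill equation fits.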

Assay [8] shares this target. As to the kind of experiment: qHTS assay for small molecule agonists of vitamin D receptor signaling (AID 588543; calls by dose curve;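 further: 0% = DMSO basal and 100% = reference agonist control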). The procedure, abridged: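 Reporter cells (HEK293T, VDR-UAS-bla) were seeded in medium with 2% charcoal-stripped serum and incubated 5 h, then compounds in concentration series were added for 16 h at 37 °C. Stimulation was scaled between DMSO basal and 50 nM 1α,25-dihydroxyvitamin D3.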

The target of assay [9] is Thyroid hormone receptor beta (Homo sapiens) (UniProt P10828). As to the kind of experiment: qHTS assay for small molecule agonists of thyroid hormone receptor beta signaling (AID 588545; calls by dose curve;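 further: 0% = DMSO only and 100% = 10 nM T3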). The essentials: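 TR-UAS-bla-GripTite HEK 293 cells in medium with 2% charcoal/dextran FBS, 0.1 mM NEAA and 1 mM sodium pyruvate were treated with titrated compounds for 18 hrs at 37 C. Beta-lactamase reporter was read with CCF4 dye (ex 405, em 460/530 nm); EC50 from Hill fits.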

In assay [10] the target is Voltage-gated inwardly rectifying potassium channel KCNH2 (Homo sapiens) (UniProt Q12809). Put plainly: qHTS Assay for Small Molecule Inhibitors of the Human hERG Channel Activity (AID 588834).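 Further: top concentration of the series differs between compounds; on the % scale 0 is the no-effect control and ±100 the full control effect; lower thallium flux fluorescence means stronger hERG block; nearly all actives have a fitted effect of over 50% in size.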 The procedure, abridged: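 hERG-BacMam U2OS, 2000 cells/well; 0.7X FluxOR loading 1 hr RT dark; cpd ~10 min 37 °C; stim buffer; FDSS fluorescence 2 min @ 1 s; AC50 Hill fit.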
Assay [11] in a line: qHTS assay for small molecule activators of the human pregnane X receptor (PXR) signaling pathway (AID 720659; call rule not given here; further: 0% is about no effect).
The nature of assay [12]: qHTS assay for small molecule antagonists of peroxisome proliferator-activated receptor delta signaling (AID 588535; active means well fitted inhibition curve with a large enough effect in the signal ratio, with a control signal flat, not every such curve was filed as active; the % refers to the signal ratio;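 on max response: cells co-treated with a PPAR-delta agonist as stimulator during compound exposure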). The settings on record: HEK293T PPARd-UAS-bla, beta-lactamase FRET ratio, 18 h; 460 nm channel. The procedure, abridged:
(§1)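 Cell-based beta-lactamase assay in antagonist mode: 4000 HEK293T PPAR-delta-UAS-bla cells per well, 5 hr preincubation then 18 hr compound incubation at 37 C. IC50 obtained by Hill equation fitting.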

Assay [13] has as its target Peroxisome proliferator-activated receptor delta (Homo sapiens) (UniProt Q03181). The description is as above. The procedure, abridged:
as §1

Assay [14] can be described thus: qHTS assay for small molecule activators of the p53 signaling pathway (AID 651743; active means well fitted activation curve with a large enough effect in the signal ratio, not every such curve was filed as active; the % refers to the signal ratio; further: potency means the concentration at half of the fitted maximal effect; on activation: % of control where 0% means no effect). Particulars: HCT-116 p53RE-bla, beta-lactamase FRET ratio, 16 h; activation: stronger effect = higher value. The essentials: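 Screen for p53 pathway agonists uses stably transfected p53RE-bla HCT-116 cells, 4,000 per well, treated 16 h at 37 C with compounds in DMSO.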
Assay [15] deals with Tumor necrosis factor (Homo sapiens) (UniProt P01375). As to the kind of experiment: qHTS assay to identify small molecules that stimulate Tumor Necrosis Factor-alpha (TNF-alpha) secretion (AID 651757; active means well fitted curve in the direction sought with a large enough effect in the signal ratio; the % refers to the signal ratio; further: 0% is about no effect). The essentials:
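Secreted TNF-alpha from compound-treated THP-1 cells (17 hrs, 37 C) was quantified with a homogeneous time-resolved fluorescence antibody assay.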

Assay [16] addresses Nuclear receptor ROR-gamma (Homo sapiens) (UniProt P51449). As to the kind of experiment: qHTS assay for small molecule antagonists of the retinoid-related orphan receptor gamma (ROR-gamma) signaling pathway (AID 651802). Further: nearly all actives have a fitted effect of over 60% in size. Further: potency means the concentration at half of the fitted maximal effect. The essentials: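 Antagonism is scored as a fall in luminescence from a RORE-luciferase reporter in CHO cells expressing ROR under a TET-inducible promoter, measured 16hr after doxycycline induction in the presence of compound.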

Assay [17] has as its target Peroxisome proliferator-activated receptor gamma (Homo sapiens) (UniProt P37231). As to the kind of experiment: qHTS assay for small molecule agonists of peroxisome proliferator-activated receptor gamma signaling (AID 588536; active means well fitted curve in the direction sought with a large enough effect in the signal ratio, with a control signal flat, not every such curve was filed as active; the % refers to the signal ratio;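 further: 0% = DMSO basal wells and 100% = rosiglitazone at 2 µM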). The essentials: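 GeneBLAzer PPAR-gamma-UAS-bla HEK293 cells in 1% charcoal/dextran-treated FBS medium were treated 16 h at 37 C with compounds. Beta-lactamase activity was read by CCF4 ratio (460/530 nm). Response was normalized to 2 uM rosiglitazone (100%) and DMSO, then Hill-fitted for EC50 and efficacy.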

Assay [18] in a line: qHTS assay for small molecule agonists of the antioxidant response element (ARE) signaling pathway (AID 651741; active means well fitted activation curve with a large enough effect in the signal ratio; the % refers to the signal ratio; further: potency means the concentration at half of the fitted maximal effect; on activation: % of control where 0% means no effect). The essentials:
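Seeding 2,000 ARE-bla HepG2 cells per well preceded a 5 h incubation at 37 C/5% CO2 and a 16 h compound exposure at 37 C. Beta-lactamase reporter activity was then quantified by fluorescence after 2 h with LiveBLAzer B/G FRET substrate.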

Assay [19] is described as follows: qHTS assay for small molecule disruptors of the mitochondrial membrane potential - 1 hr assay (AID 651754; calls by dose curve; further: nearly all actives have a fitted effect of over 35% in size; further: potency means the concentration at half of the fitted maximal effect). The essentials:
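Steps: seed HepG2 cells and let attach overnight; pin-transfer compound or vehicle; incubate 1 hr at 37C; add Mito-MPS dye for 30 min; read two-channel fluorescence for monomer and aggregate forms.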

Assay [20] can be described thus: Cell Viability - Jurkat (AID 426;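 active means dose-dependent loss of cell ATP signal giving a full or clear fitted curve, ranked by lower potency value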;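 further: potency means the concentration at half of the fitted maximal effect; cells exposed to compound for 40 hours at 37 °C before ATP read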). The settings on record: qHTS. The essentials:
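Seed 5000 Jurkat E6-1 cells/well; add compound; incubate 40 hr at 37 °C; add CellTiter-Glo; wait 20 min at room temperature; read luminescence. Fit concentration-response with Hill equation for AC50.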

Where “and” joins values, the source holds several entries; their conditions need not be identical. Identical values can stand only once. Results filed as inconclusive are left out. Calls of active or inactive are those of the source. Unless noted, the call rests on the fitted dose curve; in most records, active means well fitted curve in the direction sought with a large enough effect; inconclusive means small, poorly fitted or top-dose-only effect, or another doubt; inactive means no such curve, though single readings can be large; an effect the other way counts as inactive or inconclusive.

Chain of Cytochrome P450 3A4 (Homo sapiens) (P08684 whole entry, looked up): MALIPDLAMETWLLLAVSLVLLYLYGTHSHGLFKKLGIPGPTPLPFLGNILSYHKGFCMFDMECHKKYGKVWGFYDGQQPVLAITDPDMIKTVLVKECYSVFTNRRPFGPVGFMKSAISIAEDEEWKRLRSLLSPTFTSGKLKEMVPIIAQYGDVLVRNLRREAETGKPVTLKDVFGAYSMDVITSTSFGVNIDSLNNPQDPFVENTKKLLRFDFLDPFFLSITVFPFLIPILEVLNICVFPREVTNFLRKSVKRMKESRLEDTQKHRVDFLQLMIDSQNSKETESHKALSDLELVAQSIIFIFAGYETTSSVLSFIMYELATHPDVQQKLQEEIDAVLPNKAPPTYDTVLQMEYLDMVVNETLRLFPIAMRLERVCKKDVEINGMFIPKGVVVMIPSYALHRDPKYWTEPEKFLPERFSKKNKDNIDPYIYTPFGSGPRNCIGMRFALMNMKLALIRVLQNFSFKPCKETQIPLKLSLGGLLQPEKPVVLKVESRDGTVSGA
Chain of Peroxisome proliferator-activated receptor delta (Homo sapiens) (Q03181 whole entry, looked up): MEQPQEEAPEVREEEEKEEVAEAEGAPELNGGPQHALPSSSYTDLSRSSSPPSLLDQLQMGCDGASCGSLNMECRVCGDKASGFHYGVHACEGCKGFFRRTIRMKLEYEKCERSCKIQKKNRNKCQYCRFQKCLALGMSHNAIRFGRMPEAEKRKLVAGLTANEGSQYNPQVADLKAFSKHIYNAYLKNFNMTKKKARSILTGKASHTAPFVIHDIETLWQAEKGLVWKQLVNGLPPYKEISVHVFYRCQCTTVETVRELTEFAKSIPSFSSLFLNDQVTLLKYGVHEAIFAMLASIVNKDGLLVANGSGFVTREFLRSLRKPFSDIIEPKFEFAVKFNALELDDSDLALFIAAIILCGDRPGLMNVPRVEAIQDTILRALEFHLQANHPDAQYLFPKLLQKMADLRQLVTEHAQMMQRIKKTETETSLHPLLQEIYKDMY
Chain of Thyroid hormone receptor beta (Homo sapiens) (P10828 whole entry, looked up): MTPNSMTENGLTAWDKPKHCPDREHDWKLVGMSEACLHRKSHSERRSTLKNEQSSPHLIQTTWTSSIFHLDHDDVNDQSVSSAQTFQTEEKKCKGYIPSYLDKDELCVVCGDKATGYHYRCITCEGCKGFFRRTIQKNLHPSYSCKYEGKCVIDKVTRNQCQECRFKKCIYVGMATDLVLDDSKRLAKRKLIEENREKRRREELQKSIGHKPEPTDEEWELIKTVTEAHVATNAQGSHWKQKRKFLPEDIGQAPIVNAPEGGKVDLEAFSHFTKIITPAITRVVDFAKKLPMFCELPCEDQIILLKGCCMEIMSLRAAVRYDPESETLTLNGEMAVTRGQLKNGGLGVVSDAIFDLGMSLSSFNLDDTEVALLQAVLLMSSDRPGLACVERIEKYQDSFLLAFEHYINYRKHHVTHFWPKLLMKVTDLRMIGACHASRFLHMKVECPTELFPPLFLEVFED
Chain of Nuclear receptor ROR-gamma (Homo sapiens) (P51449 whole entry, looked up): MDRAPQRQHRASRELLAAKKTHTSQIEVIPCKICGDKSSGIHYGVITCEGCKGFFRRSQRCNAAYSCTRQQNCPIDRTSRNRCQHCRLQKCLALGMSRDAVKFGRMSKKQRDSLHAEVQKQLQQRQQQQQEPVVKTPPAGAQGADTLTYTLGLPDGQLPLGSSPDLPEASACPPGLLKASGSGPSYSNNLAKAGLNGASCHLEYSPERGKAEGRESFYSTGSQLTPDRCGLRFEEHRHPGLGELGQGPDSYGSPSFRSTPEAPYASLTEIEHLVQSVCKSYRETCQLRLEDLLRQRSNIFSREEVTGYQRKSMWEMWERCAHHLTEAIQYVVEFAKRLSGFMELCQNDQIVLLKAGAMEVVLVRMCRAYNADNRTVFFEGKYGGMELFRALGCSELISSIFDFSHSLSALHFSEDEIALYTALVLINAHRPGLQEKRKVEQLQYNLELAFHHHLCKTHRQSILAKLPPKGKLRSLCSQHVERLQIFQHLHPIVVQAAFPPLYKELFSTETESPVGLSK
Chain of Peroxisome proliferator-activated receptor gamma (Homo sapiens) (P37231 whole entry, looked up): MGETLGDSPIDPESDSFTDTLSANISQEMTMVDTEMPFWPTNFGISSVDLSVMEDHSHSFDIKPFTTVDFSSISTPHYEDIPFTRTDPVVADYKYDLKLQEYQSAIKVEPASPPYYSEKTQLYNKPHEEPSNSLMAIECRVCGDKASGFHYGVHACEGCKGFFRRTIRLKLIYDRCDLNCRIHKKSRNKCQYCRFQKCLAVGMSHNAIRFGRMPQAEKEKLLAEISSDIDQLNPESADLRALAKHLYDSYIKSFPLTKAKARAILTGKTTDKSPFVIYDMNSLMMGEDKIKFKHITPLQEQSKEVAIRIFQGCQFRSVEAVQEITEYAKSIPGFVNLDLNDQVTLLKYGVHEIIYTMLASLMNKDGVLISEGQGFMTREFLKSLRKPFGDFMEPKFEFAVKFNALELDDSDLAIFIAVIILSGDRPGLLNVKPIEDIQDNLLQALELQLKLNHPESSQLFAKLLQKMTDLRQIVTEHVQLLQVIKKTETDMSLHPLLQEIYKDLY
Chain of Vitamin D3 receptor (Homo sapiens) (P11473 whole entry, looked up): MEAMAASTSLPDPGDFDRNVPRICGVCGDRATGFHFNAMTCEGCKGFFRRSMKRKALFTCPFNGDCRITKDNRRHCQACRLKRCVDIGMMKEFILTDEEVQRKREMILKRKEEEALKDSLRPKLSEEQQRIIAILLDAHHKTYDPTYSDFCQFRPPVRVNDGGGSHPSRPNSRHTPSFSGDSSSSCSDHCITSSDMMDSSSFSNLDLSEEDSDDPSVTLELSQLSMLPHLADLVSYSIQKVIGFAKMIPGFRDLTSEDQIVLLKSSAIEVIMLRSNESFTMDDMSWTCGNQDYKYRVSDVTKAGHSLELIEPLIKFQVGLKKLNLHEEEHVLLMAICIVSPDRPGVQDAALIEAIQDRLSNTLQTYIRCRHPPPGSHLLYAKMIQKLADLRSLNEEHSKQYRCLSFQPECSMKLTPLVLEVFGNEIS
Chain of Tumor necrosis factor (Homo sapiens) (P01375 whole entry, looked up): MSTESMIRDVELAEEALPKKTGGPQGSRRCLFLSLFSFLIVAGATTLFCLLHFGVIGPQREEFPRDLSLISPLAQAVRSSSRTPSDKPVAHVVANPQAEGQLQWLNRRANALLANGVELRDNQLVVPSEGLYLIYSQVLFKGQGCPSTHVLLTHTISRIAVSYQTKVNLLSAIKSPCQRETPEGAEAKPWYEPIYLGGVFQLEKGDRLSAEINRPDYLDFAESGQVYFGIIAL
Chain of Voltage-gated inwardly rectifying potassium channel KCNH2 (Homo sapiens) (Q12809 whole entry, looked up): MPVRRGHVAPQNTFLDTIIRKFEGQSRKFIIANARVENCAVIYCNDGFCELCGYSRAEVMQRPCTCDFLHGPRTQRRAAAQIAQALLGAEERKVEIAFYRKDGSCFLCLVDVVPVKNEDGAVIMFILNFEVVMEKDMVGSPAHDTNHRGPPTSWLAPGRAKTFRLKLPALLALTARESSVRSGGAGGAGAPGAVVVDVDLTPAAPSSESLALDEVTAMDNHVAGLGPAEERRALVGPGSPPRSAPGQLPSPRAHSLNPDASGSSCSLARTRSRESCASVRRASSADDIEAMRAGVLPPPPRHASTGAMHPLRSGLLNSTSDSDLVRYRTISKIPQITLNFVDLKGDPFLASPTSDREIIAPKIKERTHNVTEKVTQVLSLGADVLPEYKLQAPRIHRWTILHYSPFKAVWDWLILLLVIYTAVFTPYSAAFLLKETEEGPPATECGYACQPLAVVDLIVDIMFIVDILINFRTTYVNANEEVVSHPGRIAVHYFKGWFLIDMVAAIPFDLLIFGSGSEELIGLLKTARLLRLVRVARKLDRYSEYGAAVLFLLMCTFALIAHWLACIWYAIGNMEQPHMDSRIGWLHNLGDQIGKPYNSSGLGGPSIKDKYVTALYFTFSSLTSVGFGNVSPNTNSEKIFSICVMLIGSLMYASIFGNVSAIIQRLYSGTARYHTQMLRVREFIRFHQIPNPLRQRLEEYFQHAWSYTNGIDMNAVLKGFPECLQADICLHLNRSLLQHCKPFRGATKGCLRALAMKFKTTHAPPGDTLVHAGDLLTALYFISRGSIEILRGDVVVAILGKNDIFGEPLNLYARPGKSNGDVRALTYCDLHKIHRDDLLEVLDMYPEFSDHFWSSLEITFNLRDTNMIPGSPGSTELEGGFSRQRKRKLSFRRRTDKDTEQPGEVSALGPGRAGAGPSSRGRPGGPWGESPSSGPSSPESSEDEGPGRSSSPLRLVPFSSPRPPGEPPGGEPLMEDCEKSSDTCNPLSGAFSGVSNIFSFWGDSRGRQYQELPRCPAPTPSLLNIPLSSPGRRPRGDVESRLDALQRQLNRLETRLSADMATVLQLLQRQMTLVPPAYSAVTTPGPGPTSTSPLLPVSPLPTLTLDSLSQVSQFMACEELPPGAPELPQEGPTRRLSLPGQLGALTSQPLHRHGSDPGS

Take `Oc1cc(Cl)cc(Cl)c1Cl`: in assay [1], the activity change, negative = cytotoxicity was -14.4% (inactive). Moreover, the result in assay [2] and in [11] was inactive. Also, the Potency entry in [3], in [4], in assay [5], in [6], in assay [7] and in [8] was “inactive” throughout. Further, the Potency entry in assay [9] and in [10] was “inactive” throughout.

As to `c1ccc(Nc2cccc3ccccc23)cc1`, the activity change, negative = cytotoxicity in [1] is -22.5% (inactive). Further, the molecule was classed as inactive in assay [2] and in assay [13]. Besides, the Potency entry in [6], in assay [9], in assay [15] and in [16] was “inactive” throughout. In addition, the max response in [12] was 27.2% and -10.4%. The activation in assay [14] is -1.55% (inactive) and -1.95% (inactive).

In the case of `CC/C=C/C/C=C/C/C=C/CCCCCCCC(=O)OCC`, the activity change, negative = cytotoxicity in assay [1] was -19.6% (inactive). The Potency is 10 µM (active) in assay [3] and 59.6 µM (active) in [18]. Moreover, the Potency result in [5], in assay [7], in assay [9], in assay [19], in assay [15] and in assay [16] was “inactive” each time. For the same molecule, the molecule was classed as inactive in [17].

For the molecule `C=CC(=O)CC`, in assay [1], the activity change, negative = cytotoxicity was -11.9% (inactive). In addition, the Potency result in assay [3], in assay [4], in assay [7], in assay [8], in assay [9] and in assay [10] was “inactive” each time. Further, the Potency result in assay [19], in [15] and in assay [16] was “inactive” throughout. Also, the call in assay [17] was inactive. Moreover, the activation in assay [14] is -1.3% (inactive).

As to `O=C(O)/C=C/c1ccc(/C=C/C(=O)O)cc1`, in assay [20], the Potency was > 92 µM (inactive). Also, the call in [2], in assay [13], in [17] and in assay [11] was inactive. Further, the Potency result in [3], in assay [4], in assay [5], in assay [6], in [18] and in assay [19] was “inactive” each time. Further, in assay [16], the Potency entry is “inactive”. In assay [12], the max response was -11.1%. Also, in assay [14], the activation was 1.28% (inactive).

For the molecule `C=CC(C)(O)CCCC(C)CCCC(C)CCCC(C)C` (stereo not given), the activity change, negative = cytotoxicity in assay [1] is -10.5% (inactive). Further, the Potency entry in assay [4], in assay [5], in assay [6], in assay [7], in [8] and in assay [9] was “inactive” each time. Also, the Potency result in [10], in [18] and in [15] was “inactive” each time. Moreover, the max response in assay [12] turned out to be 4.15%. For the same molecule, the result in assay [13], in [17] and in assay [11] was inactive. Moreover, the activation in assay [14] is -2.56% (inactive).

In the case of `CC1=C(/C=C/C(C)=C/C=C/C(C)=C/C=O)C(C)(C)CCC1`, the Potency is 21.5 µM (active) in assay [20], 31.6 µM (active) in [4], 50.1 µM (active) in assay [6] and 29.8 µM (active) in [18]. Further, the Potency result in [7], in [8], in [9], in [19] and in assay [15] was “inactive” in each case.

For `C[C@@H]1CC2(OC(O)[C@]3(C)O[C@H]23)O[C@H]2C[C@@]3(C)[C@@H]4CC[C@H]5C(C)(C)C(O[C@@H]6OC[C@@H](O)[C@H](O)[C@H]6O)CC[C@@]56C[C@@]46CC[C@]3(C)[C@@H]12` (stereo not given in full), the Potency in assay [20] was 41.2 µM (inactive); in assay [16] it was 33.5 µM (active). Also, the Potency result in [3], in assay [10] and in [15] was “inactive” in each case. Further, in assay [14], the activation was -3.37% (inactive). Further, in [11], the outcome was inactive.

Consider `Cc1c2ccccc2c(C)c2c1ccc1ccccc12`, for which the Potency in [20] is 36.6 µM (active); in assay [4], 25.1 µM (active); in assay [18] it was 10.6 µM (active) and 24.3 µM (active); in assay [14], 44.7 µM (active); in [19], 37.6 µM (active); in assay [16], 13.3 µM (active). In assay [1], the activity change, negative = cytotoxicity was -137% (active). Also, in assay [2], the call was inactive. Moreover, the Potency result in assay [6], in assay [10] and in [15] was “inactive” throughout.

Regarding `CC(=O)Nc1cccc(C)c1`, in [20], the Potency is > 92 µM (inactive). For the same molecule, the activity change, negative = cytotoxicity in assay [1] was -12.7% (inactive). Besides, the result in assay [2], in [13], in assay [17] and in assay [11] was inactive. Also, the Potency result in [3], in assay [4], in [6], in [7], in assay [10] and in assay [18] was “inactive” throughout. The Potency entry in assay [19], in assay [15] and in assay [16] was “inactive” throughout. In addition, the max response in assay [12] was -12.4%. Further, the activation in [14] is 0.223% (inactive).

These data come from PubChem BioAssay (NCATS).
